mHTT CaM bind: mutant huntingtin-calmodulin interaction inhibitors – biochemical, AlphaScreen, primary screen; inhibition, % at 15 µM; P42858; 190,000 tested, 3.6% active; AID 1671202, 2021; AlphaScreen His-mHTT/GST-CaM binding, luminescence;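 further: 0% = both proteins with DMSO and 100% = one protein alone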
Pf apPOL block: Pf-apPOL inhibitors, biochemical, fluorescence. AID 1794808, 2022. Recombinant Pf-apPOL, molecular beacon fluorescence, 1.5 h. inhibition, % at 10 µM. Plasmodium falciparum apicoplast DNA polymerase (apPOL). 210,000 tested, 0.25% active
* marks the source's active call; other numbers are inactive results; ! = a repeat was not active. An excerpt weighted towards active compounds, which were near 3.6% of everything screened. No stated cut-off is given here; in the data, active means inhibition above about 50%; inactive means the rest.

How did Cc1cccc(C(=O)N=c2sccn2Cc2ccccc2C(=O)N2CCCC2)c1 do in these assays?
mHTT CaM bind: 15; Pf apPOL block: 0

How did COc1ccc(N=C/C=C/c2ccccc2Cl)cc1Cl do in these assays?
mHTT CaM bind: 55*; Pf apPOL block: -4

What do the screens show for `COc1cccc(-c2nc(C3CCN(C(=O)C4COc5ccccc5O4)CC3)no2)c1` (configuration not stated)?
mHTT CaM bind: 87*; Pf apPOL block: 1

What do the screens show for `COc1ccc2c(c1)CN(c1ccccc1I)CO2`?
mHTT CaM bind: 44; Pf apPOL block: -1

Results for Cc1ccc(C2=N/C(=C\c3ccc(Br)cc3)C(=O)O2)cc1[N+](=O)[O-] ?
mHTT CaM bind: -1; Pf apPOL block: -8

Results for CCOc1ccc(N2CC(c3nnc(NC(=O)Cc4ccccc4C)o3)CC2=O)cc1 (configuration not stated) ?
mHTT CaM bind: 19; Pf apPOL block: -1

How did O=C(O)CN1C(=O)C2CC=CCC2C1=O (configuration not stated) do in these assays?
mHTT CaM bind: 0; Pf apPOL block: -6

Results for O=C(CC1NCCN(Cc2ccccc2)C1=O)NN=Cc1cc(Cl)cc(Cl)c1O (configuration not stated) ?
Pf apPOL block: 11

How did Cc1cc2cc(CNC(=O)Cc3ccc(F)cc3)ccc2n1C do in these assays?
mHTT CaM bind: 56*; Pf apPOL block: -26

What do the screens show for `CCN(CC)S(=O)(=O)c1ccc(Sc2ccc(Br)cc2)c(C(=O)O)c1`?
mHTT CaM bind: 20; Pf apPOL block: 0

What do the screens show for `COc1cccc(CN2CCc3c(cc(C(=O)N(C)C)n3C)C2)c1`?
mHTT CaM bind: 10; Pf apPOL block: -3

What do the screens show for `CCOc1ccc(N=C2C(=O)Nc3ccc(C)c(Br)c32)cc1`?
mHTT CaM bind: 57*; Pf apPOL block: -2

Results for CCCCCCCCCCCc1nnc(N)s1 ?
mHTT CaM bind: -7

What do the screens show for `O=C(Nc1ccc(Br)cc1)NC1CCN(c2ccccc2)C1=O` (configuration not stated)?
mHTT CaM bind: -8; Pf apPOL block: -1

What do the screens show for `Cc1ccnc(Nc2nc(CC(=O)NCc3ccco3)cs2)c1`?
mHTT CaM bind: 68*; Pf apPOL block: 16

Results for CCC1=C(C)/C(=C\c2[nH]c(C)c(CC)c2C)N=C1C ?
mHTT CaM bind: 95*; Pf apPOL block: -3

How did O=[N+]([O-])c1cc([N+](=O)[O-])c2cccnc2c1Nc1ccc(N2CCOCC2)cc1 do in these assays?
mHTT CaM bind: 56*; Pf apPOL block: -2

What do the screens show for `COc1ccc(CNC(=O)c2cnn3c(C)c(Cc4cc(C)ccc4C)c(C)nc23)cc1`?
mHTT CaM bind: -1; Pf apPOL block: -4

How did CCCn1cc2c3c(cccc31)CN(C(=O)Nc1ccc(OC)cc1)CC2 do in these assays?
mHTT CaM bind: 13; Pf apPOL block: 0

What do the screens show for `O=C1CSC(c2cc3c(cc2[N+](=O)[O-])OCO3)N1c1ccccc1F` (configuration not stated)?
mHTT CaM bind: 16; Pf apPOL block: -2

What do the screens show for `COc1ccc(C2Oc3c(OC)cccc3C3CC(c4ccc(C)o4)=NN32)cc1OC` (configuration not stated)?
mHTT CaM bind: 51*; Pf apPOL block: -22

How did O=C(NCCC1CCN(S(=O)(=O)c2ccc(F)cc2)CC1)Nc1ccccc1 do in these assays?
mHTT CaM bind: 29; Pf apPOL block: -2

Results for CNc1nccc(N2CCC(CC(=O)NCCCN3CCc4ccccc4C3)CC2)n1 ?
mHTT CaM bind: 23; Pf apPOL block: -2

Results for COc1cc2c(cc1OC)C(C(=O)N1CCCC1)C(c1cccnc1)N(C)C2=O (configuration not stated) ?
mHTT CaM bind: -2; Pf apPOL block: 9

Results for Cc1ccc2oc(-c3cc(NC(=O)c4ccccc4C)ccc3O)nc2c1 ?
mHTT CaM bind: 2; Pf apPOL block: -2

How did NC(=S)N=Nc1c2nnnc2c(NNC(N)=S)c2n[nH][nH]c12 do in these assays?
mHTT CaM bind: 100*

Results for COc1cccc(/C=C2\N=C(c3ccc(Cl)c([N+](=O)[O-])c3)OC2=O)c1OC ?
mHTT CaM bind: 5; Pf apPOL block: 2

What do the screens show for `CC(C)CC1C(=O)N(Cc2cn(CCC3OCCO3)nn2)CCS(=O)(=O)N1Cc1ccc(-c2cccc(N(C)C)c2)cc1` (configuration not stated)?
mHTT CaM bind: 72*; Pf apPOL block: 2

What do the screens show for `CN1CCN(C(=N)C(C#N)=Cc2[nH]c3ccccc3c2O)CC1`?
mHTT CaM bind: 24; Pf apPOL block: 1

How did CC1=C(C(=O)Nc2ccccn2)C(c2ccc(OCc3ccccc3)cc2)n2nnnc2N1 (configuration not stated) do in these assays?
mHTT CaM bind: 46; Pf apPOL block: 6

What do the screens show for `CCC[C@H]1[C@@H](OC(=O)NCCc2c[nH]c3ccccc23)CC[C@@]23CCCN2C(=O)CCC[C@@H]13`?
mHTT CaM bind: 65*; Pf apPOL block: 0

How did COc1ccc(NC(=O)CSc2nnc(CNC(=O)c3c(F)cccc3Cl)o2)cc1 do in these assays?
mHTT CaM bind: -4; Pf apPOL block: -3

What do the screens show for `C=CCNC(=O)C1CC(=O)N(c2ccc(OCC(=O)Nc3ccc(OCC)cc3)cc2)C1` (configuration not stated)?
mHTT CaM bind: -11; Pf apPOL block: -4
